Test results: the supplement of paper PMC12645437, “Orthogonal IMiD-Degron Pairs Induce Selective Protein Degradation in Cells” (ACS Chemical Biology, 2025)
Whole data set: some 8,300 sequences, median “log2 fold change of degron read counts, EGFP-low vs EGFP+ sorted cells (limma voom), compound-induced degradation” near -1.1, cut for the highest 2% near 3.2. This is one part of a sample in which the highest values are shown more often than they occur.

T1: CRBN, Q96SW2
T1 chain: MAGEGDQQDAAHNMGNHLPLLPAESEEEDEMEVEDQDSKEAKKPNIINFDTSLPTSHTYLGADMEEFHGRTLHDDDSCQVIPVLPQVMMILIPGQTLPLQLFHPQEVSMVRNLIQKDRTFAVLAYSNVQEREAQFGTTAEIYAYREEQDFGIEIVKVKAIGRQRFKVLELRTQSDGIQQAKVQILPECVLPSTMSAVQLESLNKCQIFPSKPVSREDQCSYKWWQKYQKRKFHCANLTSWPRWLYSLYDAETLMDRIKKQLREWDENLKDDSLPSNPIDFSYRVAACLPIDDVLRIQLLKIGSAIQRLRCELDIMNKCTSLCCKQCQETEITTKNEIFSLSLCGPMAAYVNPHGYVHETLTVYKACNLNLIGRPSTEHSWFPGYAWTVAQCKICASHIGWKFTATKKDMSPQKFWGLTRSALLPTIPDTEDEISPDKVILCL


Target: T1, CRBN, Q96SW2
Test: log2 fold change of degron read counts, EGFP-low vs EGFP+ sorted cells (limma voom), compound-induced degradation; higher = more compound-induced degradation of the degron-EGFP fusion; degrons are variants of IKZF1/3 zinc finger 2; compound dose not given here
Settings: Jurkat, 18 h
[1] = compound: compound 19 (5-tert-butyl-thalidomide)
[2] = compound: compound 22 (5-morpholino-thalidomide)
[3] = compound: compound 33 (diphenyl IMiD analogue)
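Also: pooled lentiviral library of zinc finger degron-EGFP fusions in mCherry-positive Jurkat cells, FACS-sorted after compound exposure, with degron abundance counted by next-generation sequencing.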

Sequence | log2 fold change of degron read counts [1] | log2 fold change of degron read counts [2] | log2 fold change of degron read counts [3] | log2 fold change of degron read counts (compound: thalidomide)
FLCPQCGATFTQKGNLLRHIKL [46F_47L_49P_50Q_52G_53A_54T_55F_67L_, Q9UKT9] | -3.01 | -2.75 | -0.206 | -0.949
FLCEICGHMFTQKGNLLRHIKL [46F_47L_49E_50I_52G_53H_54M_55F_67L_, Q9UKT9] | -2.82 | -2.78 | -2.56 | -2.3
FGCPICGRGFTQKGNLLRHIKL [46F_47G_49P_50I_52G_53R_54G_55F_67L_, Q9UKT9] | 2.07 | -0.191 | 0.245 | -0.872
FTCPQCGATFTQKGNLLRHIKL [46F_47T_49P_50Q_52G_53A_54T_55F_67L_, Q9UKT9] | -2 | -0.214 | 1.22 | 0.676
FTCNQCGAIFTQKGNLLRHIKL [46F_47T_49N_50Q_52G_53A_54I_55F_67L_, Q9UKT9] | -2.47 | -2.59 | -1.37 | -1.93
FVCPQCGAEFTQKGNLLRHIKL [46F_47V_49P_50Q_52G_53A_54E_55F_67L_, Q9UKT9] | -2.41 | -1.67 | -0.946 | -0.352
FECEICGRDFTQKGNLLRHIKL [46F_47E_49E_50I_52G_53R_54D_55F_67L_, Q9UKT9] | -3.1 | -3.32 | -2.34 | -2.82
LGCEICGFNCTQKGNLLRHIKL [46L_47G_49E_50I_52G_53F_54N_55C_67L_, Q9UKT9] | -0.546 | -1.21 | -1.47 | -1.13
FVCEICGRKFTQKGNLLRHIKL [46F_47V_49E_50I_52G_53R_54K_55F_67L_, Q9UKT9] | -1.83 | -1.33 | -1.16 | 1.3
LLCEICGFICTQKGNLLRHIKL [46L_47L_49E_50I_52G_53F_54I_55C_67L_, Q9UKT9] | -0.407 | -0.959 | 0.146 | 1.04
FHCPICGRQFTQKGNLLRHIKL [46F_47H_49P_50I_52G_53R_54Q_55F_67L_, Q9UKT9] | 0.0895 | 0.838 | 1.45 | 0.286
LMCPICGFECTQKGNLLRHIKL [46L_47M_49P_50I_52G_53F_54E_55C_67L_, Q9UKT9] | -0.925 | 0.39 | 2.43 | 1.39
LICPICGFPCTQKGNLLRHIKL [46L_47I_49P_50I_52G_53F_54P_55C_67L_, Q9UKT9] | 0.112 | 1.65 | 0.899 | 1.78
LSCPICGFRCTQKGNLLRHIKL [46L_47S_49P_50I_52G_53F_54R_55C_67L_, Q9UKT9] | 2.79 | 2.57 | 1.22 | 2.27
LHCPICGFRCTQKGNLLRHIKL [46L_47H_49P_50I_52G_53F_54R_55C_67L_, Q9UKT9] | 2.28 | 2.4 | 1.58 | 1.74
LCCPICGFPCTQKGNLLRHIKL [46L_47C_49P_50I_52G_53F_54P_55C_67L_, Q9UKT9] | 0.812 | 1.08 | 1.35 | 1.76
LKCPICGFRCTQKGNLLRHIKL [46L_47K_49P_50I_52G_53F_54R_55C_67L_, Q9UKT9] | -1.28 | -2.03 | -2.25 | -0.57
LFCPICGFRCTQKGNLLRHIKL [46L_47F_49P_50I_52G_53F_54R_55C_67L_, Q9UKT9] | 3.24 | 3.2 | 1.81 | 1.69
LRCPICGFPCTQKGNLLRHIKL [46L_47R_49P_50I_52G_53F_54P_55C_67L_, Q9UKT9] | 2.94 | 3.54 | 3.02 | 3.44
LNCPICGFRCTQKGNLLRHIKL [46L_47N_49P_50I_52G_53F_54R_55C_67L_, Q9UKT9] | 1.52 | 0.801 | 0.131 | 1.04
LVCPICGFECTQKGNLLRHIKL [46L_47V_49P_50I_52G_53F_54E_55C_67L_, Q9UKT9] | 0.125 | 2.29 | 1.28 | 2.99
LQCPICGFECTQKGNLLRHIKL [46L_47Q_49P_50I_52G_53F_54E_55C_67L_, Q9UKT9] | 1.35 | 1.29 | 2.04 | 3.44
LACPICGFRCTQKGNLLRHIKL [46L_47A_49P_50I_52G_53F_54R_55C_67L_, Q9UKT9] | 3.37 | 2.7 | 1.18 | 2.12
FCCPVCGAMFTQKGNLLRHIKL [46F_47C_49P_50V_52G_53A_54M_55F_67L_, Q9UKT9] | 1.36 | 0.957 | 2.19 | 1.18
FGCNVCGACFTQKGNLLRHIKL [46F_47G_49N_50V_52G_53A_54C_55F_67L_, Q9UKT9] | 0.221 | 0.434 | 1.03 | -0.871
FRCEICGHAFTQKGNLLRHIKL [46F_47R_49E_50I_52G_53H_54A_55F_67L_, Q9UKT9] | -3.15 | -2.82 | -1.17 | -1.87
FACNVCGAEFTQKGNLLRHIKL [46F_47A_49N_50V_52G_53A_54E_55F_67L_, Q9UKT9] | -1.27 | -1.39 | -1.75 | -2.2
FMCSVCGHCFTQKGNLLRHIKL [46F_47M_49S_50V_52G_53H_54C_55F_67L_, Q9UKT9] | -2.46 | -3.02 | -2.83 | -2.57
